Laboratory results as given in PubChem BioAssay (NCI).
The panel holds about 83,000 compounds, 20% with a hit somewhere; the sample as a whole holds those more often.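 Cell lines were cultured in 96-well plates, exposed to a single compound concentration, and assessed for percent growth 48 hours later.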 Unmarked numbers belong to inactive results. Active and inactive are the calls of the source. How the source made its calls: active means growth percent below 10; inactive means the rest.

tested on: HL-60(TB) leukemia; assay: NCI-60 one-dose screen, 48 h (100 = growth as untreated, 0 = no growth, -100 = all killed); details: 10 µM unless noted

SMILES	growth
COc1ccc(/C=C/C(=O)NCC(C)O)cc1 (stereo unspecified)	109%
C/C(=N/O)c1ccc(NC(=O)Cn2nc(-c3ccc(Cl)cc3)nc2N)cc1	94.7%
CC/C=C\CCC/C=C1/C(=O)C=C[C@@H]1C/C=C\CCCC(=O)OC	-9.11% (active)
CC(c1ccccc1)N1C(=O)C(C2SC(=S)N(C(C)c3ccccc3)C2=O)SC1=S (stereo unspecified)	78.2%
O=C(COc1cccc(/C=C2\COc3ccccc3C2=O)c1)Nc1nccs1	-58.4% (active)
CCOC(=O)c1cnc2c(cnn2CC)c1NN=C(C)C	74.4%
CCCN1[C@@H]2CC[C@H]1/C(=C\c1ccc(OC)c(OC)c1)C(=O)/C2=C/c1ccc(OC)c(OC)c1	20.5%
CCC1(/C=N/NC(N)=S)NC(=O)NC1=O (stereo unspecified)	111%
CCOC(=O)N1CCN(S(=O)(=O)c2oc(-c3ccc(Cl)cc3)nc2C#N)CC1	56.4%
COc1ccc(Nc2c3c4c(cccc4[nH]c2=O)C(=O)c2ccccc2-3)cc1	-60.4% (active)
CS(=O)(=O)c1cccc(Nc2ncc3cc(-c4ccccc4Cl)ccc3n2)c1	-8.46% (active)
CC(C)(CC(=O)O)CC(=O)O	103%
N#Cc1nc(-c2ccccc2)oc1S(=O)(=O)N1CCN(c2ccccc2)CC1	75.6%
CCOC(=O)C(C(=O)OCC)C(c1ccccc1)N1CCN(c2ccccc2)CC1 (stereo unspecified)	97.7%
O=C(/C=C\c1ccc(O)cc1)c1ccccc1	71.9%
COC(=O)/C=C/C(=O)c1cc(C)cc(C)c1O	86.6%
CNC(=O)NCC1OC(n2cnc3c(NC(=O)Nc4ccccc4)ncnc32)C(O[Si](C)(C)C(C)(C)C)C1CC(=O)N(C)OC (stereo unspecified)	-33.1% (active)
CC(Br)C(Br)c1cc2c(cc1Br)OCO2 (stereo unspecified)	97%
CC(=O)Oc1ccccc1C(=O)N=C1[Se]CCN1C(=O)c1ccccc1OC(C)=O	-34.4% (active)
CCOC(=O)c1sc(NC(=O)CN2CCC(Cc3ccccc3)CC2)nc1C	92%
CCN(CC)CCn1c2ccc(OC)cc2c2sc3cc(OC)ccc3c(=O)c21	7.58% (active)
CCOC(=O)/C=C1\S/C(=N\Nc2cc(=O)[nH]c3ccc(OC)cc23)N(c2ccccc2)C1=O	96.1%
COc1ccc(C(=O)Nc2cccc(-c3cc(=O)c4c(OC)c(OC)c(OC)cc4o3)c2)cc1	44.8%
CN(C)c1ccc(/C=C/c2sc3ccc4ccccc4c3[n+]2C)cc1	-41.8% (active)
O=C(O)/C=C\C(=O)Nc1cccc2ccccc12	56.7%
N#Cc1nc(-c2ccccc2)oc1S(=O)(=O)N1CCN(c2ccc(F)cc2)CC1	28.1%
